This passage reports Potency results from PubChem BioAssay (Tox21).

Records with an inconclusive call do not appear. The source made the active and inactive calls. Unless noted, the call rests on the fitted dose curve; in most records, active means well fitted curve in the direction sought with a large enough effect in the repeat runs; inconclusive means weak or mixed curves; inactive means no such curve, though single readings can be large; an effect the other way counts as inactive or inconclusive.

Test [1] in a line: qHTS assay to identify small molecule antagonists of the glucocorticoid receptor (GR) signaling pathway - cell viability counter screen (AID 720693). Further: nearly all actives have a fitted effect of over 55% in size. Further: potency means the concentration at half of the fitted maximal effect.
Test [2] can be described thus: qHTS assay for identifying genotoxic compounds that show differential cytotoxicity against isogenic chicken DT40 cell lines with known DNA damage response pathways - wild type cell line (AID 743012). Further: nearly all actives have a fitted effect of over 60% in size. Further: potency means the concentration at half of the fitted maximal effect. The method, boiled down:
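Luminescent ATP viability signal (CellTiter-Glo, 30 min RT) recorded after wild type DT40 cells were incubated with compounds for 40 h at 37 C/5% CO2.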
A general note: In qHTS, concentration-response curves come from the screen itself.

A short description of test [3]: qHTS assay for identifying genotoxic compounds that show differential cytotoxicity against isogenic chicken DT40 cell lines with known DNA damage response pathways - Rev3 mutant cell line (AID 743014). Further: nearly all actives have a fitted effect of over 55% in size. Further: potency means the concentration at half of the fitted maximal effect.
Test [4] in a line: qHTS assay for identifying genotoxic compounds that show differential cytotoxicity against isogenic chicken DT40 cell lines with known DNA damage response pathways - Rad54/Ku70 mutant cell line (AID 743015). Further: nearly all actives have a fitted effect of over 60% in size. Further: potency means the concentration at half of the fitted maximal effect.
Test [5] deals with Androgen receptor (Homo sapiens) (UniProt P10275). The test is described as follows: qHTS assay to identify small molecule agonists of the androgen receptor (AR) signaling pathway (AID 743036; active means well fitted activation curve with a large enough effect in the signal ratio in the repeat runs, with a control signal flat, not every such curve was filed as active; the % refers to the signal ratio). The method, boiled down: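 Agonist activity was scored by beta-lactamase reporter fluorescence in stably transfected HEK293 cells exposed to compounds for 16 h at 37C and 5% CO2. Substrate loading took 2 h at room temperature.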
Chain of Androgen receptor (Homo sapiens) (P10275 whole entry, looked up): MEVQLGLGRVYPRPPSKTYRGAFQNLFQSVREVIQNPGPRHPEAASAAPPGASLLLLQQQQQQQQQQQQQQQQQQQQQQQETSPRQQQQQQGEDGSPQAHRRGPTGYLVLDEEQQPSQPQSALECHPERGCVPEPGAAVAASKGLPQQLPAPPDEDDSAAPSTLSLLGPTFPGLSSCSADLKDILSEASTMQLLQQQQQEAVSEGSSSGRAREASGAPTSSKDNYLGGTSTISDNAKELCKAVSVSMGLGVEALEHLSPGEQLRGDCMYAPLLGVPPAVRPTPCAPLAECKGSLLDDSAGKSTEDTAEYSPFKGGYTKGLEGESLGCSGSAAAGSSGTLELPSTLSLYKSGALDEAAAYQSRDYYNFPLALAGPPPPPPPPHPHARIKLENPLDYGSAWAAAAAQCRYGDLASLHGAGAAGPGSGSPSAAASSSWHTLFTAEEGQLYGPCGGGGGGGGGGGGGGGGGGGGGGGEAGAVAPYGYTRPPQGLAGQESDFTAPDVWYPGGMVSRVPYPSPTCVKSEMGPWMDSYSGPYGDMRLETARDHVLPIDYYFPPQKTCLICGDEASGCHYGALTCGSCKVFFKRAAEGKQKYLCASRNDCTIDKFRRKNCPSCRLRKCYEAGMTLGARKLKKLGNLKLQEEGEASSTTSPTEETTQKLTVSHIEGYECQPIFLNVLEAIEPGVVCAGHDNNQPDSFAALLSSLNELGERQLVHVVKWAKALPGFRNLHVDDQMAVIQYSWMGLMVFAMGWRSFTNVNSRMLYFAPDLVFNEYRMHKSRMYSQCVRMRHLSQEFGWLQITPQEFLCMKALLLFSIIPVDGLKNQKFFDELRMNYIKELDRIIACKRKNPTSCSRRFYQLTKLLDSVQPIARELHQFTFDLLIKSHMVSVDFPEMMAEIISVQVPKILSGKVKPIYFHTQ

Test [6] shares this target. In words: qHTS assay to identify small molecule agonists of the androgen receptor (AR) signaling pathway using the MDA cell line (AID 743040; further: nearly all actives have a fitted effect of over 20% in size). The method in brief:
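Cell-based luciferase reporter: MDA-kb2, MMTV promoter (AR + GR response elements). 16 h compound exposure at 37C; ONE-Glo, 30 min RT, luminescence.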

A short description of test [7]: qHTS assay to identify small molecule antagonists of the androgen receptor (AR) signaling pathway using the MDA cell line - cell viability counter screen (AID 743041; further: nearly all actives have a fitted effect of over 45% in size; further: potency means the concentration at half of the fitted maximal effect). The method in brief: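 In this qHTS counter assay, fluorescence intensity after CellTiter-Fluor addition indicated viability of MDA-kb2 AR-luc cells given compounds and R1881 for 16 h at 37C.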
Test [8] deals with Androgen receptor (Homo sapiens) (UniProt P10275). In words: qHTS assay to identify small molecule antagonists of the androgen receptor (AR) signaling pathway using the MDA cell line (AID 743042; further: nearly all actives have a fitted effect of over 55% in size). The method, boiled down:
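MDA-kb2 cells (human breast carcinoma, stably carrying an MMTV-luciferase reporter responsive to AR and GR) were plated at 3,000 cells/well and preincubated 5 hr at 37C, then given compound plus R1881 agonist for 16 h. ONE-Glo luminescence was read.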

For the molecule `Cc1cc(O)c2c(c1)O[C@@]1(C)CC[C@H]3C(C)(C)CCCC34CO[C@@H]2[C@H]41` (some centres not stated), the Potency was 23.9 µM (active) in test [1], 13.3 µM (active) in test [2], 10.6 µM (active) in test [3] and 13.3 µM (active) in test [4]. Besides, the Potency result in test [5] and in test [6] was “inactive” throughout.
For `CO[C@H]1C=CO[C@@]2(C)Oc3c(C)c(O)c4c(O)c(c5c(nc6cc(C)ccn65)c4c3C2=O)NC(=O)/C(C)=C\C=C[C@H](C)[C@H](O)[C@@H](C)[C@@H](O)[C@@H](C)[C@H](OC(C)=O)[C@@H]1C`, the Potency result in test [1] and in test [7] was “inactive” throughout. The Potency in test [2] is 26.6 µM (active); in test [3], 23.7 µM (active); in test [4] it was 29.8 µM (active).
For `FCOC(C(F)(F)F)C(F)(F)F`, the Potency result in test [1], in test [2], in test [3], in test [4] and in test [7] was “inactive” each time.
With `CC1(C)S[C@@H]2[C@H](NC(=O)C(N)c3ccccc3)C(=O)N2[C@H]1C(=O)OC1OC(=O)c2ccccc21` (some centres not stated), the Potency entry in test [1], in test [2], in test [3], in test [4] and in test [7] was “inactive” each time.
`C/C=C1\NC(=O)[C@H]2CSSCC/C=C/[C@H](CC(=O)N[C@H](C(C)C)C(=O)N2)OC(=O)C(C(C)C)NC1=O` (some centres not stated): the Potency in test [1] is 2.39 µM (active); in test [2], 0.0013 µM (active); in test [3] it was 0.0012 µM (active); in test [4] it was 0.0017 µM (active); in test [7], 7.5 µM (active). Also, the Potency entry in test [6] and in test [8] was “inactive” in each case.
On to `OC[C@@H](O)C(O)[C@H](O)CO`, for which the Potency entry in test [1], in test [2], in test [3], in test [4] and in test [7] was “inactive” in each case.
As to `CCC(=O)OCC(=O)[C@@]1(OC(=O)CC)[C@@H](C)C[C@H]2[C@@H]3CCC4=CC(=O)C=C[C@]4(C)[C@@]3(F)[C@@H](O)C[C@@]21C`, the Potency entry in test [1] and in test [7] was “inactive” each time. In addition, the Potency in test [2] is 13.3 µM (active); in test [3], 29.8 µM (active); in test [4] it was 23.7 µM (active).
Consider `C[C@H](CCCC(C)(C)O)[C@H]1CC[C@H]2[C@@H]3CC=C4C[C@@H](O)CC[C@]4(C)[C@H]3CC[C@]12C`, for which the Potency entry in test [1], in test [6], in test [7] and in test [8] was “inactive” throughout. Further, the Potency in test [2] was 1.68 µM (active); in test [3], 0.211 µM (active); in test [4] it was 10.6 µM (active).
As for `C=C(NC(=O)C(=C)NC(=O)c1csc(C2=N[C@@H]3c4csc(n4)[C@H]4NC(=O)c5csc(n5)[C@H]([C@](C)(O)[C@@H](C)O)NC(=O)[C@H]5CSC(=N5)C(=CC)NC(=O)C([C@@H](C)O)NC(=O)c5csc(n5)[C@]3(CC2)NC(=O)[C@H](C)NC(=O)C(=C)NC(=O)[C@H](C)NC(=O)C([C@@H](C)CC)NC2C=Cc3c([C@H](C)O)cc(nc3C2O)C(=O)O[C@@H]4C)n1)C(N)=O` (some centres not stated), the Potency entry in test [1] and in test [6] was “inactive” throughout. The values for the Potency in test [2], in test [3] and in test [4] were 2.54 µM (active), 3.2 µM (active) and 4.03 µM (active), respectively.
As to `N#Cc1ccc2c(c1)N(CCCN1CCC(O)CC1)c1ccccc1S2`, the Potency result in test [1] and in test [6] was “inactive” throughout. Besides, the figures for the Potency in test [2], in test [3] and in test [4] were 18.8 µM (active), 26.6 µM (active) and 21.1 µM (active), respectively.
Consider `CC(=O)c1ccc2c(c1)N(CCCN1CCN(CCO)CC1)c1ccccc1S2`, for which the Potency entry in test [1] and in test [7] was “inactive” each time. In addition, the Potency in test [2] is 13.3 µM (active); in test [3], 26.6 µM (active); in test [4], 21.1 µM (active).
In the case of `NC(Cc1ccccc1)C(=O)O` (configuration not stated), the Potency result in test [1], in test [2], in test [3], in test [4] and in test [7] was “inactive” in each case.
On to `CCCCCCCCCCCCCCCCCCCCCC(=O)Nc1ccn([C@@H]2O[C@H](CO)[C@@H](O)[C@@H]2O)c(=O)n1`, for which the Potency entry in test [1], in test [6], in test [7] and in test [8] was “inactive” in each case. Further, the Potency in test [2] was 18.8 µM (active); in test [3], 23.7 µM (active); in test [4], 26.6 µM (active).
For `O=S(=O)(O)Oc1ccc(C(c2ccc(OS(=O)(=O)O)cc2)c2ccccn2)cc1`, the Potency entry in test [1], in test [2], in test [3], in test [4] and in test [7] was “inactive” in each case.
As for `COc1ccccc1N1CCN(CCCC(=O)c2ccc(F)cc2)CC1`, the Potency result in test [1] and in test [7] was “inactive” throughout. Further, the figures for the Potency in test [2], in test [3] and in test [4] were 13.3 µM (active), 11.9 µM (active) and 26.6 µM (active), respectively.
